PubChem BioAssay (EPA / NIEHS)
Where “and” joins values, the source holds several entries; their conditions need not be identical. Equal entries are not always repeated. Some structures have more than one record in an assay (separate samples or runs), and their calls can disagree. Calls of active or inactive are those of the source. The calls were made as follows: active = hit-call score of the fitted dose curve at least 0.9, where 1 is the maximum; inactive = score below 0.9.

What was measured:
[1] = read-out: Macrophage colony-stimulating factor (MCSF), CSF1 (gene 1435); experiment: BSK_hDFCGF_MCSF: BioMAP Diversity Plus: hDFCGF Assay for Macrophage colony-stimulating factor (MCSF) Biomarker Activity (AID 2283060); conditions: primary human foreskin fibroblasts; actives raise or lower the signal
How it was run: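 Primary human foreskin fibroblasts dosed with chemical; 24 h later, M-CSF quantified by ELISA; curves fitted in both directions vs DMSO negative control.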

[2] = BSK_hDFCGF_SRB: Viability Assessment in the BioMAP Diversity Plus: hDFCGF Assay (AID 2283061); conditions: primary human foreskin fibroblasts;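 also: cells exposed to compound for 24 h before the read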
How it was run: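 Readout is SRB absorbance at 560 nm, reflecting total protein in parallel cultures of human foreskin fibroblasts harvested 24 h after chemical dosing. Activity was fitted bidirectionally relative to DMSO.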

[3] = read-out: TIMP metallopeptidase inhibitor 1 (TIMP1), TIMP1 (gene 7076); experiment: BSK_hDFCGF_TIMP1: BioMAP Diversity Plus: hDFCGF Assay for TIMP metallopeptidase inhibitor 1 (TIMP1) Biomarker Activity (AID 2283062); conditions: primary human foreskin fibroblasts; actives raise or lower the signal
How it was run: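 Human skin fibroblasts (primary), hDFCGF system; compound exposure 24 h; TIMP-1 by ELISA; bidirectional fit vs DMSO negative control; overt cytotoxicity by SRB in parallel wells.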

[4] = read-out: Monokine induced gamma interferon (MIG), CXCL9 (gene 4283); experiment: BSK_hDFCGF_MIG: BioMAP Diversity Plus: hDFCGF Assay for Monokine induced gamma interferon (MIG) Biomarker Activity (AID 2283063); conditions: primary human foreskin fibroblasts; actives raise or lower the signal
How it was run: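 Chemicals were added to primary human foreskin fibroblast cultures, which were sampled 24 h later. MIG levels were then quantified by ELISA and responses fitted in both directions relative to DMSO.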

[5] = read-out: Matrix Metallopeptidase 1 (MMP1), MMP1 (gene 4312); experiment: BSK_hDFCGF_MMP1: BioMAP Diversity Plus: hDFCGF Assay for Matrix Metallopeptidase 1 (MMP1) Biomarker Activity (AID 2283064); conditions: primary human foreskin fibroblasts; actives raise or lower the signal
How it was run: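 MMP1 levels quantified by ELISA 24 h after dosing human dermal fibroblast cultures, with parallel SRB total-protein staining for overt cytotoxicity. Data fitted in both directions against DMSO baseline.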

[6] = read-out: Vascular cell adhesion molecule 1 (VCAM1), VCAM1 (gene 7412); experiment: BSK_hDFCGF_VCAM1: BioMAP Diversity Plus: hDFCGF Assay for Vascular cell adhesion molecule 1 (VCAM1) Biomarker Activity (AID 2283065); conditions: primary human foreskin fibroblasts; actives raise or lower the signal;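 as to AC50: VCAM-1 protein level quantified by ELISA after 24 h chemical exposure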
How it was run: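 Human foreskin fibroblast primary cells, chemical exposure 24 h; VCAM-1 by ELISA; bidirectional fit, DMSO = negative control/baseline.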

[7] = read-out: Plasminogen activator inhibitor-1 (PAI1), SERPINE1 (gene 5054); experiment: BSK_hDFCGF_PAI1: BioMAP Diversity Plus: hDFCGF Assay for Plasminogen activator inhibitor-1 (PAI1) Biomarker Activity (AID 2283066); conditions: primary human foreskin fibroblasts; actives raise or lower the signal
How it was run: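 ELISA readout of PAI-1 from primary human skin fibroblast cultures, 24 h after compound addition. Gain or loss of signal was fitted bidirectionally against DMSO baseline.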

[8] = read-out: Intercellular Adhesion Molecule 1 (ICAM1), ICAM1 (gene 3383); experiment: BSK_KF3CT_ICAM1: BioMAP Diversity Plus: KF3CT Assay for Intercellular Adhesion Molecule 1 (ICAM1) Biomarker Activity (AID 2283067); conditions: primary human keratinocytes with fibroblasts; actives raise or lower the signal
How it was run: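 ICAM-1 levels are measured by ELISA 24 h after dosing a primary human co-culture of keratinocytes and foreskin fibroblasts. Activity in either direction is fitted relative to DMSO vehicle.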

[9] = read-out: Interferon-gamma inducible Protein 10 (IP10), CXCL10 (gene 3627); experiment: BSK_KF3CT_IP10: BioMAP Diversity Plus: KF3CT Assay for Interferon-gamma inducible Protein 10 (IP10) Biomarker Activity (AID 2283068); conditions: primary human keratinocytes with fibroblasts; actives raise or lower the signal
How it was run: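 Signal is secreted/surface IP-10 by ELISA in a human primary skin co-culture of keratinocytes and foreskin fibroblasts, taken 24 h post-dosing; DMSO served as negative control.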

[10] = BSK_KF3CT_SRB: Viability Assessment in the BioMAP Diversity Plus: KF3CT Assay (AID 2283069); conditions: primary human keratinocytes with fibroblasts;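 also: total protein by sulforhodamine B staining as a cytotoxicity measure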
How it was run: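 Cytotoxicity was gauged by SRB staining (0.1% SRB, 10% TCA fixation, 560 nm) of parallel cultures at 24 h. The cells were primary human skin keratinocytes co-cultured with fibroblasts, and activity was fitted in both directions against DMSO.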

[11] = read-out: Interleukin-1 alpha (IL1a), IL1A (gene 3552); experiment: BSK_KF3CT_IL1a: BioMAP Diversity Plus: KF3CT Assay for Interleukin-1 alpha (IL1a) Biomarker Activity (AID 2283070); conditions: primary human keratinocytes with fibroblasts; actives raise or lower the signal
How it was run: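 IL-1a was detected by ELISA 24 h after chemical treatment of a co-culture of human skin keratinocytes and foreskin fibroblasts. Gain or loss of signal was fitted against the DMSO baseline.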

[12] = read-out: TIMP metallopeptidase inhibitor 2 (TIMP2), TIMP2 (gene 7077); experiment: BSK_KF3CT_TIMP2: BioMAP Diversity Plus: KF3CT Assay for TIMP metallopeptidase inhibitor 2 (TIMP2) Biomarker Activity (AID 2283071); conditions: primary human keratinocytes with fibroblasts; actives raise or lower the signal
How it was run: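 ELISA readout of TIMP-2 in keratinocyte plus foreskin fibroblast co-cultures (human skin primary cells), 24 h post-dose. Gain or loss of signal fitted relative to DMSO.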

[13] = read-out: C-C motif chemokine 2 (Homo sapiens) (UniProt P13500); experiment: BSK_KF3CT_MCP1: BioMAP Diversity Plus: KF3CT Assay for Monocyte Chemoattractant Protein 1 (MCP1/CCL2) Biomarker Activity (AID 2283073); conditions: primary human keratinocytes with fibroblasts; actives raise or lower the signal
How it was run: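 ELISA readout of MCP-1 after 24 h chemical dosing of a human skin primary co-culture of keratinocytes and foreskin fibroblasts. Activity was fitted in both directions against DMSO.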

[14] = read-out: Matrix Metallopeptidase 9 (MMP9), MMP9 (gene 4318); experiment: BSK_KF3CT_MMP9: BioMAP Diversity Plus: KF3CT Assay for Matrix Metallopeptidase 9 (MMP9) Biomarker Activity (AID 2283074); conditions: primary human keratinocytes with fibroblasts; actives raise or lower the signal;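 as to AC50: MMP9 protein level quantified by ELISA in the co-culture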
How it was run: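 MMP-9 quantified by ELISA after 24 h chemical treatment of primary human skin keratinocyte/fibroblast co-cultures; gain or loss fitted against DMSO, with parallel SRB staining (0.1% SRB, 560 nm) for overt cytotoxicity.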

[15] = read-out: urokinase plasminogen activator (uPA), PLAU (gene 5328); experiment: BSK_KF3CT_uPA: BioMAP Diversity Plus: KF3CT Assay for urokinase plasminogen activator (uPA) Biomarker Activity (AID 2283075); conditions: primary human keratinocytes with fibroblasts; actives raise or lower the signal
How it was run: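 ELISA read-out of uPA 24 h after dosing human skin keratinocytes co-cultured with foreskin fibroblasts. Signal change fitted both ways relative to DMSO; sulforhodamine B on parallel cultures marks overt cytotoxicity.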

[16] = read-out: CD40, CD40 (gene 958); experiment: BSK_LPS_CD40: BioMAP Diversity Plus: LPS Assay for CD40 Biomarker Activity (AID 2283076); conditions: primary human HUVEC with PBMC; actives raise or lower the signal
How it was run: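 Cells were dosed, incubated 24 h, then assayed for CD40 by ELISA. Gain or loss of signal was analysed relative to DMSO controls. The culture paired human umbilical vein endothelium with peripheral blood mononuclear cells.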

[17] = read-out: E-selectin (Homo sapiens) (UniProt P16581); experiment: BSK_LPS_Eselectin: BioMAP Diversity Plus: LPS Assay for Eselectin Biomarker Activity (AID 2283077); conditions: primary human HUVEC with PBMC; actives raise or lower the signal
How it was run: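 Primary human vascular co-culture (endothelium plus PBMC) was dosed with chemical, then E-selectin quantified by ELISA at 24 h. Endpoint values derive from bidirectional curve fitting relative to DMSO.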

[18] = read-out: Interleukin-8 (IL8), CXCL8 (gene 3576); experiment: BSK_LPS_IL8: BioMAP Diversity Plus: LPS Assay for Interleukin-8 (IL8) Biomarker Activity (AID 2283078); conditions: primary human HUVEC with PBMC; actives raise or lower the signal
How it was run: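 Readout is IL-8 by ELISA, taken 24 h after compounds were added to LPS-stimulated endothelial/PBMC co-cultures. Both increases and decreases relative to DMSO control were scored through bidirectional fitting.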

[19] = BSK_LPS_SRB: Viability Assessment in the BioMAP Diversity Plus: LPS Assay (AID 2283079); conditions: primary human HUVEC with PBMC;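 also: total protein by sulforhodamine B absorbance as a cytotoxicity measure; measured one day after compound addition; fitted in both directions against DMSO so loss or gain of signal counts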
How it was run: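 Readout is SRB absorbance at 560 nm (0.1% stain, TCA-fixed parallel cultures) as a total-protein cytotoxicity measure. Cells: primary human umbilical vein endothelium plus peripheral blood mononuclear cells, 24 h after chemical exposure; DMSO served as baseline.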

[20] = read-out: Transforming growth factor beta 1 (TGFb1), TGFB1 (gene 7040); experiment: BSK_KF3CT_TGFb1: BioMAP Diversity Plus: KF3CT Assay for Transforming growth factor beta 1 (TGFb1) Biomarker Activity (AID 2283072); conditions: primary human keratinocytes with fibroblasts; actives raise or lower the signal
How it was run: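 Read-out: ELISA for TGF-b1 in keratinocyte/foreskin fibroblast human skin co-culture, 24 h after dosing; bidirectional curve fit vs DMSO baseline; gain or loss of signal scored.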

Measured: AC50

E-selectin (Homo sapiens), sequence (P16581 whole entry, looked up): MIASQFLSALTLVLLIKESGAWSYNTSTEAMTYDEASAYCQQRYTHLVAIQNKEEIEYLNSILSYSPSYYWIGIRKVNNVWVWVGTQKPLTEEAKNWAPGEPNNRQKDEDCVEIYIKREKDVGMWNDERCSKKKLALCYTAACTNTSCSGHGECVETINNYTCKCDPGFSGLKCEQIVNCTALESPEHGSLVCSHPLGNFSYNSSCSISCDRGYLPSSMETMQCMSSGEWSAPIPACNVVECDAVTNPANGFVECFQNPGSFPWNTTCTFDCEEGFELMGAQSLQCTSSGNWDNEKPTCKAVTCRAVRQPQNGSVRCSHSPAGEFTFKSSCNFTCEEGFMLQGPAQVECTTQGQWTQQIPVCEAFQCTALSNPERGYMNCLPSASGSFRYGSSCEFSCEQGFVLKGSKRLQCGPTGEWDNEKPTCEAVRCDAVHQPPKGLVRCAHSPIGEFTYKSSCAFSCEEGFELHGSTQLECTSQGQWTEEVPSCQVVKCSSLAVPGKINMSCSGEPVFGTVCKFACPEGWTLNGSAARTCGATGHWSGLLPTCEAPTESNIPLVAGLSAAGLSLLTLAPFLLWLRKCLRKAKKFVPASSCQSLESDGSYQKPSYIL

FC(F)(F)C(F)(F)C(F)(F)C(F)(F)C(F)(F)C(F)(F)CC[Si](Cl)(Cl)Cl
not listed: [20]
inactive: all other assays above

NS(=O)(=O)C(F)(F)C(F)(F)C(F)(F)C(F)(F)C(F)(F)C(F)(F)F
active: [6] 26.9 µM | [14] 14.6 µM | [16] 20.1 µM | [19] 40.1 µM
inactive: [1] | [2] | [3] | [4] | [5] | [6] | [7] | [8] | [9] | [10] | [12] | [13] | [14] | [15] | [16] | [17] | [18] | [19]

FC(F)(F)C(F)(F)C(F)(F)C(F)(F)C(F)(F)C(F)(F)C(F)(F)CCI
active: [1] 1.47 µM | [4] 3.33 µM | [13] 3.94 µM
inactive: [1] | [2] | [3] | [4] | [5] | [6] | [8] | [9] | [10] | [11] | [12] | [13] | [14] | [15] | [16] | [17] | [18] | [19]

OCCCC(F)(F)C(F)(F)C(F)(F)C(F)(F)C(F)(F)C(F)(F)C(F)(F)C(F)(F)F
active: [1] 8.04 µM and 6.66 µM | [2] 9.4 µM and 6.19 µM | [3] 9.8 µM and 11.3 µM | [4] 12.5 µM and 12 µM | [5] 19 µM and 13.3 µM | [6] 9.41 µM and 6.1 µM | [7] 6.66 µM and 5.89 µM | [8] 12.8 µM and 11.7 µM | [9] 12.8 µM and 9.49 µM | [10] 8.92 µM and 10.7 µM | [11] 11 µM and 8.25 µM | [12] 14.5 µM and 8.21 µM | [13] 11 µM and 8.31 µM | [14] 9.36 µM and 10.8 µM | [15] 14.9 µM and 9.45 µM | [16] 34.7 µM and 32.9 µM | [17] 15.3 µM and 30 µM | [18] 45.9 µM and 42.5 µM | [19] 41.5 µM and 45.7 µM

OCCCCC(F)(F)C(F)(F)C(F)(F)C(F)(F)F
not listed: [20]
inactive: all other assays above

CCN(CC)c1ccc(C=O)c(O)c1
inactive: all assays above

O=C=NCc1cccc(CN=C=O)c1
not listed: [11]
inactive: all other assays above

OCC(O)CC(F)(F)C(F)(F)C(F)(F)C(F)(F)F (stereo not drawn)
not listed: [20]
inactive: all other assays above

NC(=O)C(F)(F)C(F)(F)C(F)(F)F
not listed: [11] | [20]
inactive: all other assays above

C[Si](Cl)(Cl)CCC(F)(F)C(F)(F)C(F)(F)C(F)(F)C(F)(F)C(F)(F)F
inactive: [1] | [2] | [3] | [5] | [7] | [8] | [9] | [10] | [11] | [12] | [13] | [14] | [15] | [16] | [17] | [18] | [19]
active: [1] 0.605 µM | [3] 739 nM | [4] 1.26 µM and 1.52 µM | [5] 1.18 µM | [6] 1.4 µM and 876 nM
